According to the supplement of paper PMC11732987, “Enantioselective OTUD7B fragment discovery through chemoproteomics screening and high-throughput optimisation” (Communications Chemistry, 2025):

Experiments:
Test in all cases: log2 ratio of Biotin-Ahx-Ub-VS probe labelling (fragment/DMSO); higher = less target engagement (more negative = stronger competition), active = hit call of the paper (q ≤ 0.05, log2 ratio ≤ -1)
Conditions in all cases: compound concentration: 200 uM; treatment time: 3 h
USP34 = USP34 (UniProt Q70CQ2)
Sequence of USP34 (Q70CQ2 whole entry, the tested form may be a part): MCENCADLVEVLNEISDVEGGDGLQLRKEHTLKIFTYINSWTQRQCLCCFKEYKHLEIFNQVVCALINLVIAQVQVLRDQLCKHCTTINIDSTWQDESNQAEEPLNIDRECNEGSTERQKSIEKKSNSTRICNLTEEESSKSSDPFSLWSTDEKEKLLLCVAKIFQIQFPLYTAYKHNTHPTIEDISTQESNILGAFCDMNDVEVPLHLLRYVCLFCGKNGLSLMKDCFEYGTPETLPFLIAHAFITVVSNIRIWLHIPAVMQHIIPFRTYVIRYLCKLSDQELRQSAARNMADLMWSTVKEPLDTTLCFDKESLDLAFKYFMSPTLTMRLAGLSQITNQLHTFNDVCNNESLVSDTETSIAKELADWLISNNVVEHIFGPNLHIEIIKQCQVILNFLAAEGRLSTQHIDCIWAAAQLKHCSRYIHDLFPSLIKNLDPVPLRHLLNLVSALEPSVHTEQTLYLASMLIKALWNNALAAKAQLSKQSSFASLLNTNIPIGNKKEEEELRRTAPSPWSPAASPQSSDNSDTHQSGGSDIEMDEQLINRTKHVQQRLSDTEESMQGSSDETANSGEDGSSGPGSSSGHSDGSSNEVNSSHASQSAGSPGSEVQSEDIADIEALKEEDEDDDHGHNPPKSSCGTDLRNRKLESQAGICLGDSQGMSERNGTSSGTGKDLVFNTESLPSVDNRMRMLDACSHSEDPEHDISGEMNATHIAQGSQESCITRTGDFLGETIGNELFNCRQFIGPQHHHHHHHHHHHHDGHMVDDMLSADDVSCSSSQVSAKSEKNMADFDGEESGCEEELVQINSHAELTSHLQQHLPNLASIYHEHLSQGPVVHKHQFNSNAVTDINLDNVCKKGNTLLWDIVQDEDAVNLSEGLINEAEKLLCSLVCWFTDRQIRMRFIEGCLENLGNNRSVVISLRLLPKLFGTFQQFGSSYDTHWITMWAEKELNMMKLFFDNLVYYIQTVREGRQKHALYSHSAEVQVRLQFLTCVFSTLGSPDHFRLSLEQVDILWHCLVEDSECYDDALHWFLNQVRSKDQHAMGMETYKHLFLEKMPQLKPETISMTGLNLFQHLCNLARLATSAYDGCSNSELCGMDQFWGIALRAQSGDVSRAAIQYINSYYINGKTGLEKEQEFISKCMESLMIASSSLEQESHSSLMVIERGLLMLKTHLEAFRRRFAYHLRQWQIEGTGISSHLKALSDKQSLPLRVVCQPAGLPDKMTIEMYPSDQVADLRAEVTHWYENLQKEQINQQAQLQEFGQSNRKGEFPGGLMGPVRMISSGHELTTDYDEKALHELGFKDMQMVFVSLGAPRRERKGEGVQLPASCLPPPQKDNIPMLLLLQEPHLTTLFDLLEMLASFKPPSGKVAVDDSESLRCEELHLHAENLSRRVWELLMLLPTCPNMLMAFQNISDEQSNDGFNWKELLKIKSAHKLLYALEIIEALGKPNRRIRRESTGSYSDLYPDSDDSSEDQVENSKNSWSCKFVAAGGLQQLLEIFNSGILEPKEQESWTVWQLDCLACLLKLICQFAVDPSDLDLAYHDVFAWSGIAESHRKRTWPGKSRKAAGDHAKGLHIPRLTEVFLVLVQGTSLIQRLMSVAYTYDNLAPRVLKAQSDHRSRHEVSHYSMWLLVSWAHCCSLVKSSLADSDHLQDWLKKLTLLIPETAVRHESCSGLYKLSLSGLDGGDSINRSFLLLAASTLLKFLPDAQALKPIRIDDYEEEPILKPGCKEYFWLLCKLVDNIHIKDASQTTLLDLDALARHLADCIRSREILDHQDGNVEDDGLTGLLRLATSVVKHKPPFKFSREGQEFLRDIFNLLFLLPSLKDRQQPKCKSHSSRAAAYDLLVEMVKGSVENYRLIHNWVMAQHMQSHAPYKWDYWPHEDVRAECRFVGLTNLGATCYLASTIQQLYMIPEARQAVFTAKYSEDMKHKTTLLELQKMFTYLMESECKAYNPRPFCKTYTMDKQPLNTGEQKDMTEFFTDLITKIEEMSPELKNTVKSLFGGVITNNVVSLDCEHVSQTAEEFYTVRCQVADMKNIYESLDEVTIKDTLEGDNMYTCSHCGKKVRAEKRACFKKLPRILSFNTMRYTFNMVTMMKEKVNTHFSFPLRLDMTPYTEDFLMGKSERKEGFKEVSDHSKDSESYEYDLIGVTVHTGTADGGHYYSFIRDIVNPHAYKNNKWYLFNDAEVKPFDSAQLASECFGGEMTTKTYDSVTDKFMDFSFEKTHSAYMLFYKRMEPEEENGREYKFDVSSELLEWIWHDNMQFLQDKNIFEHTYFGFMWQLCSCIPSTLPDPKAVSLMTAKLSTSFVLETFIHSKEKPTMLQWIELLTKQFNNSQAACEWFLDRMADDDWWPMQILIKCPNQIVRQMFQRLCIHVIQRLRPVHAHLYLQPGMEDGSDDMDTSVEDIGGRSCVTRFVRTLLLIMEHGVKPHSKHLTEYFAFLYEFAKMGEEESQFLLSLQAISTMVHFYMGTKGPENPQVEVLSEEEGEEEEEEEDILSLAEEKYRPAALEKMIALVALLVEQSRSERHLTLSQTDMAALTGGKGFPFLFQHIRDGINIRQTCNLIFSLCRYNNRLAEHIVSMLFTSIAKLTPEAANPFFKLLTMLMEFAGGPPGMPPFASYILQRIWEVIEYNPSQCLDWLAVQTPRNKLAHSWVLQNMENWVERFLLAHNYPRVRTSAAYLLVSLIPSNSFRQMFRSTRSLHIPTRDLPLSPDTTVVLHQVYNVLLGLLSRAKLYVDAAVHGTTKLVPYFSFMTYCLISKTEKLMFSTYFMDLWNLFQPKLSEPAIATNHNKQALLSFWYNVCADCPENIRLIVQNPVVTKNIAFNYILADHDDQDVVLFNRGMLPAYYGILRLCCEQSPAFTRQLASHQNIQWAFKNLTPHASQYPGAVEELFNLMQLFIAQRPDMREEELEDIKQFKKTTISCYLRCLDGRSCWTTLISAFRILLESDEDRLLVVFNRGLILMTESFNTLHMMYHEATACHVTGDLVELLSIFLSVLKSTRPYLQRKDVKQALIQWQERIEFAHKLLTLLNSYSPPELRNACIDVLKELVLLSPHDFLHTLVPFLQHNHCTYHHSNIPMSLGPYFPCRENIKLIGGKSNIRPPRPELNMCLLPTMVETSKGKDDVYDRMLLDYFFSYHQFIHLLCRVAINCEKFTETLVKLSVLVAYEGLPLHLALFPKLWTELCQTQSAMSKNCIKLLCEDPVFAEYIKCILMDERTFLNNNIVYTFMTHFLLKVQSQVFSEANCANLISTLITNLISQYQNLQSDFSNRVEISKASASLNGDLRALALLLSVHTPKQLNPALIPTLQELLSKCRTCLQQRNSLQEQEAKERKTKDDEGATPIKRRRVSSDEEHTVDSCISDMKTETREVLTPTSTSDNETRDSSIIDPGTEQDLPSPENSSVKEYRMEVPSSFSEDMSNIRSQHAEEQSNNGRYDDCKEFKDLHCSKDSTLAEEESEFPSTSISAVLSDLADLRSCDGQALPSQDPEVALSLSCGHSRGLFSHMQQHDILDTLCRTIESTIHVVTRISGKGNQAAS
Method in brief: (§1)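 Fragment (200 µM) or vehicle was incubated for 3 h with triplicate HEK293T lysate samples of 495 µg, which were then treated with Biotin-Ahx-Ub-VS at 0.5 µM final for 1 h. Labelled DUBs were enriched on NeutrAvidin, digested with LysC and trypsin, and analysed by diaPASEF LC-MS/MS. Values are average log2 fragment/vehicle ratios from an unpaired t-test on global-median-normalised Spectronaut label-free quantities, using proteins with ≥2 unique peptides.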

USP36 = target: T1, USP36 (UniProt Q9P275)
T1 sequence (whole entry): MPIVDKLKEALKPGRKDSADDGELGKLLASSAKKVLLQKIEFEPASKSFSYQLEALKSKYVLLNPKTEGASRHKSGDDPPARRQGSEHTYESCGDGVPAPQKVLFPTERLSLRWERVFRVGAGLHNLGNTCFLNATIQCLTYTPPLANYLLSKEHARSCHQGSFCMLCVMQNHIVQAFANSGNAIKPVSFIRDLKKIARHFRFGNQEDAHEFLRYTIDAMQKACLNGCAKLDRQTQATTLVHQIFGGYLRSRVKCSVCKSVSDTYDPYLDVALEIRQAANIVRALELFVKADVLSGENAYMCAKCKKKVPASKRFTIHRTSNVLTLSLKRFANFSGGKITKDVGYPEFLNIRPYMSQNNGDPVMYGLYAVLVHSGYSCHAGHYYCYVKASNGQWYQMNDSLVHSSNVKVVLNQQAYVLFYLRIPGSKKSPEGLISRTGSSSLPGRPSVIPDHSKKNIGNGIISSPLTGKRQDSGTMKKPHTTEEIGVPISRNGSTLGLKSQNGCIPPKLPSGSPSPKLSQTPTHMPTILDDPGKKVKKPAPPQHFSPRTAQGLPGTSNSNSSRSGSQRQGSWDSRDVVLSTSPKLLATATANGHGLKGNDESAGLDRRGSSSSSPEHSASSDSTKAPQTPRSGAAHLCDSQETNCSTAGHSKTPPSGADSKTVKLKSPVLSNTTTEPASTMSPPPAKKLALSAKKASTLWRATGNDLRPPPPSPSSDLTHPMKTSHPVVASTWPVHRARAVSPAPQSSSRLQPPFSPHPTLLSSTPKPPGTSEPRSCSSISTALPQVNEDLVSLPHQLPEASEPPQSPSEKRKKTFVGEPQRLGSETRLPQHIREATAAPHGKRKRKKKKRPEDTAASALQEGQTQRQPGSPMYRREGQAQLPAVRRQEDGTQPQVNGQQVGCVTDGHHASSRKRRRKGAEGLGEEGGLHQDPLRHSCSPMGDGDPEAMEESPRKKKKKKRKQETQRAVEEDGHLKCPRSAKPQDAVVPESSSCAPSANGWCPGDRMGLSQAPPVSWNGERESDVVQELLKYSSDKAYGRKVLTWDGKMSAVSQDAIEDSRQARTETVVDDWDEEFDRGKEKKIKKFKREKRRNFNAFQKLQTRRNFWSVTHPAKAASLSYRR
Method in brief: as §1

USP38 = target: T2, USP38 (UniProt Q8NB14)
T2 sequence (whole entry): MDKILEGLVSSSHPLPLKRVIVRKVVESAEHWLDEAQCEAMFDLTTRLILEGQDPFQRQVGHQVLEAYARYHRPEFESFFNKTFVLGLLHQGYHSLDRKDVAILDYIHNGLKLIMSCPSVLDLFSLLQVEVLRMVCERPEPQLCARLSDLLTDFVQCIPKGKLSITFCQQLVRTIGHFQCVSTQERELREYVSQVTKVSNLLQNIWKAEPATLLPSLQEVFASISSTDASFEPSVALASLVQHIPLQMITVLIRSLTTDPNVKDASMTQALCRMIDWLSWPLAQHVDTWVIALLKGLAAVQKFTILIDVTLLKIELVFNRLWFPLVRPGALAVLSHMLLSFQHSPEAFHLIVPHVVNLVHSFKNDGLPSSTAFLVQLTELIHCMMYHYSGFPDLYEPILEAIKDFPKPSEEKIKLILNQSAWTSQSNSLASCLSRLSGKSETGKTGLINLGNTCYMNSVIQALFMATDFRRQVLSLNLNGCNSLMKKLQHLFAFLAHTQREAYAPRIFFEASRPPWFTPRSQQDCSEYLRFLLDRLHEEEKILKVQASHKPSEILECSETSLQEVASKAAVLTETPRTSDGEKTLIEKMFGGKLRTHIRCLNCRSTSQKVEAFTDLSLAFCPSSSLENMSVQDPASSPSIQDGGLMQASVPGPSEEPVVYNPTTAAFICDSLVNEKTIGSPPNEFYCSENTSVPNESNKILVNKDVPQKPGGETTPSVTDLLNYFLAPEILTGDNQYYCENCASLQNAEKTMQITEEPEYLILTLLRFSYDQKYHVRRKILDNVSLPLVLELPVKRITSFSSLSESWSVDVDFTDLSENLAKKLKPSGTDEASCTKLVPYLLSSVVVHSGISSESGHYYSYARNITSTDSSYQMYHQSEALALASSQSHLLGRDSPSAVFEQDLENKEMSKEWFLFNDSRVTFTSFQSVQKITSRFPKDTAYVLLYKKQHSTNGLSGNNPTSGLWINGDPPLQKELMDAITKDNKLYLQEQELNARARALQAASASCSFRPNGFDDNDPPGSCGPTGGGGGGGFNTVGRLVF
Method in brief: as §1

USP39 = target: T3, USP39 (UniProt Q53GS9)
T3 sequence (whole entry): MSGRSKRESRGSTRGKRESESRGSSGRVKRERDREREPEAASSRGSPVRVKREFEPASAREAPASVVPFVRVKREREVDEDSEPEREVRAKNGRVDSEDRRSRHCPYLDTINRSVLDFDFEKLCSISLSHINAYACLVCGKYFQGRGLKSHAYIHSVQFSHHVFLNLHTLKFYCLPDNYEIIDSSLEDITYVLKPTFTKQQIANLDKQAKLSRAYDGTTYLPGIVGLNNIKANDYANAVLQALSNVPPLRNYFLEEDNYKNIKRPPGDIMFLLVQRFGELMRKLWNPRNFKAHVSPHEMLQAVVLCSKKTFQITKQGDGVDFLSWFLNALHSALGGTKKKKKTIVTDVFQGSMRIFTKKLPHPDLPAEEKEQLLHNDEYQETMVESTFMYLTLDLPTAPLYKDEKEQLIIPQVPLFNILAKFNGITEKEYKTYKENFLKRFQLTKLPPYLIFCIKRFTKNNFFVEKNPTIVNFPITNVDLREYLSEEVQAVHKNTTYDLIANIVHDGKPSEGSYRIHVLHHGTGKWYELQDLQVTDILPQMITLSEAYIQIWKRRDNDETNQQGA
Method in brief: as §1

USP4 = target: T4, USP4 (UniProt Q13107)
T4 sequence (whole entry): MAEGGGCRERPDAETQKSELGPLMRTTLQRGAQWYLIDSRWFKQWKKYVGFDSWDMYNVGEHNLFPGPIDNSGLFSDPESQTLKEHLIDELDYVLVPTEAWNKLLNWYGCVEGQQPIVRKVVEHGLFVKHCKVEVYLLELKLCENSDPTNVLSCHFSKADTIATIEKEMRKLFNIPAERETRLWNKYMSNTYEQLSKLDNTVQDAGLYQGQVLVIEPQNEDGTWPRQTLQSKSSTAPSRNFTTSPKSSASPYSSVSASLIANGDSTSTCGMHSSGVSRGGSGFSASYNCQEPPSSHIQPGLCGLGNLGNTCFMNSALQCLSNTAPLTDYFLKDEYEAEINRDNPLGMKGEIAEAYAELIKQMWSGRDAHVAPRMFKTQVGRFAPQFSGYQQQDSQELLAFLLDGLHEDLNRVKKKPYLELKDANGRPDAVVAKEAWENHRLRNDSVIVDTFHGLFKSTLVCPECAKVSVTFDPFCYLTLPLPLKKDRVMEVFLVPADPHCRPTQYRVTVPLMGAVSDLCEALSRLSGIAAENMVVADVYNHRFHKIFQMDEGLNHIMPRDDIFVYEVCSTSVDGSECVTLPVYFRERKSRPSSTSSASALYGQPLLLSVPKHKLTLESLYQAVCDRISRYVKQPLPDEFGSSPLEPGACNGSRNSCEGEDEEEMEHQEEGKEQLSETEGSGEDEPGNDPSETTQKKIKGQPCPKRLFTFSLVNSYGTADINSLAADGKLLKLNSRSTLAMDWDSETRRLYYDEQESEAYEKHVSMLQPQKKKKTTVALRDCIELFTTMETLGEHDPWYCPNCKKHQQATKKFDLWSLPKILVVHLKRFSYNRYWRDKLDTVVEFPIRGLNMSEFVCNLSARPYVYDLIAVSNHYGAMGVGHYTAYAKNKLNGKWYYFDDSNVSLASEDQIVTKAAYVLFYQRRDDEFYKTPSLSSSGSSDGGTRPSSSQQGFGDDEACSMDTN
Method in brief: as §1

Measured: log2 ratio of Biotin-Ahx-Ub-VS probe labelling

O=C(CCl)NCc1ccc(Cl)cc1
inactive: USP34 -0.211 | USP36 0.0776 | USP38 -0.0243 | USP39 -0.155 | USP4 0.0847
